# Bioassay records (PubChem)
# hERG WT inh = inhibitors of human wildtype KCNH2 potassium channel. U2OS, BacMam KCNH2, thallium flux FluxOr; hits give low values. hit rate 0.37% among 340,000. Q12809. activity change, % at 1.84 µM;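 active = maximum activity change below -70%; inconclusive = maximum activity change between -70% and -50%; inactive = maximum activity change above -50%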
#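 U2OS cells transduced with wild-type KCNH2 virus are loaded with FluxOr dye for 45 min, and thallium flux is measured in kinetic reads before and after stimulation buffer. Rate constants are normalized to DMSO controls.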
# KCNH2 3.1 block = KCNH2 3.1 (human) potassium channel inhibition; hit rate 0.95% among 340,000; activity change, % (tested at about 1.8 µM); U2OS KCNH2 3.1, thallium flux FluxOr; hits give low values; AID 720553;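 active = maximum activity change below -70%; inconclusive = maximum activity change from -70% to -50%; inactive = maximum activity change above -50%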;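 note: thallium influx rate constant from kinetic fluorescence after stimulation buffer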
#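 U2OS cells transduced with KCNH2 3.1 mutant virus (1.77 x 10^8 /mL, 4 h), plated overnight at 37 C, loaded 45 min with FluxOr dye plus Red40 quencher. Thallium flux rate constant from kinetic reads after stimulation buffer, normalised to controls.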
# KinaseGlo FLuc = counter-screen: inhibitors of Kinase-Glo firefly luciferase; Potency, µM (top dose mostly 38.3 µM), inactives show at the highest dose activity change, negative = inhibition, most hits filed as inhibitors; Kinase-Glo luciferase, ATP luminescence, 8 min; hit rate 0.28% among 200,000; Q27757; active = well fitted inhibition curve with a large enough effect; inconclusive = small, poorly fitted or top-dose-only effect; note: potency is the fitted concentration of half-maximal effect; nearly all actives have a fitted effect of over 60% in size
#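 Compound is pinned into ATP-containing buffer (10 uM ATP, imidazole pH 7.2, 7 mM MgCl2). Kinase-Glo luciferase reagent is then added. Light output is recorded following an 8-min room-temperature incubation.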
# * hit, by the source's call; u = inconclusive; x = no result shown; [ ] = another dose, or the depositor's remark. An excerpt weighted towards active compounds, which were near 1.2% of everything screened. % is set by controls: 0 for no effect and ±100 for the full control effect.
SMILES,hERG WT inh,KCNH2 3.1 block,KinaseGlo FLuc
O=C1C(=Cc2cccs2)C(=O)c2ccccc21,6.5,-2.1,u
COc1cccc(OC)c1OCCCCCCN1CCN(C)CC1,5.2,-21.4,x
CC1CC(C)CN(C(=O)c2cccc(N3C(=O)c4ccccc4C3=O)c2)C1 (configuration not stated),-17.1,0.8,x
CC(=O)c1ccccc1OCC(O)Cn1ccnc1 (configuration not stated),2.0,-1.6,x
N#C/C(=C\c1ccc(-c2ccc(F)cc2)o1)C(=O)Nc1nc(-c2cccs2)cs1,13.4,13.1,-0.3%
Cc1c(OCC(=O)N2CCC(C(N)=O)CC2)ccc2c1oc(=O)c1ccccc12,-2.0,3.6,x
Cc1ccc2nc(Nc3ccc(F)cc3)c3nncn3c2c1,-3.8,-4.8,x
COc1cc(NC(=NS(=O)(=O)c2ccccc2)c2ccccc2)ncn1,-8.1,-1.7,x
Cc1ccc2sc(N3CCN(C(=O)c4ccc([N+](=O)[O-])o4)CC3)nc2c1C,-139.0*,-201.1*,x
O=C(Nc1ccc(Cl)cc1)N1CCC(c2ccccc2)C1 (configuration not stated),6.6,3.1,-1.1%
Cc1ccc(C=C2C(=O)c3ccccc3C2=O)o1,-2.2,-82.9*,11.2µM*
O=C(/C=C/c1cn(CC(O)CN2CCCCCC2)c2ccccc12)c1cccs1 (configuration not stated),-1.1,-85.7*,-4.1%
COc1ccc(C(=O)C2CCCN(Cc3cccn3-c3nccs3)C2)cc1F (configuration not stated),-103.1*,-116.7*,-1.4%
CC1CN(CC(O)COC(c2ccc(Cl)cc2)c2ccc(Cl)cc2)CC(C)O1 (configuration not stated),u,-76.4*,0.3%
Cc1cc(C)n(-c2ccnc3cc(Cl)ccc23)n1,-0.4,8.9,x
CCCCN(C(=O)c1cc(S(=O)(=O)N2CCOCC2)ccc1F)c1c(N)n(CCCC)c(=O)[nH]c1=O,-0.4,-7.4,x
O=C(Oc1ccccc1)N1CCOCC1,-10.9,9.5,x
CC(C)CC(=O)Nc1ccc(C(=O)CN2CCN(c3ccc(O)cc3)CC2)cc1,-0.5,0.2,x
COC(=O)c1ccc(OS(=O)(=O)N(C)C)cc1,-226.5*,-11.1,-1.1%
Cc1ccnc(NC(=O)c2cc3ccccc3o2)c1,-3.1,-9.9,x
CCc1ccccc1OCCOc1ccc(C)cc1OC,-4.4,-3.2,-1.0%
CCn1c(=O)c(-c2ccccc2)c(O)c2ccccc21,-7.0,4.7,1.8%
CCC1(c2ccc(F)cc2)NC(=O)N(CC(=O)Nc2ccccc2C)C1=O (configuration not stated),3.3,-43.2,x
OC(COc1ccc(F)cc1Cl)CN1CCC(Cc2ccccc2)CC1 (configuration not stated),u,-93.1*,x
CCOc1cc(C(=O)NCCc2ccc(S(N)(=O)=O)cc2)cc(OCC)c1OCC,-1.4,-89.8*,x
SMILES,hERG WT inh,KCNH2 3.1 block,KinaseGlo FLuc
COc1ccc(CNC(=O)COC(=O)c2ccc(C)c(S(=O)(=O)N3CCOCC3)c2)cc1,-16.5,-14.9,x
O=C(O)CNS(=O)(=O)c1ccc2c(c1)CCCC2,-5.2,7.6,-1.3%
O=C(/C=C/c1ccc2c(c1)OCO2)Nc1nncs1,-6.6,-16.0,x
COc1ccc2nc(-c3cccc(N)c3)[nH]c2c1,7.8,7.0,12.6µM*
Cn1c(=S)c2[nH]c(SCCC(C)(C)C)nc2n(C)c1=O,-114.7*,-48.5,x
Cc1ccc2nc(-c3ccncc3)cc(C(=O)NCCc3ccc(F)cc3)c2c1,-16.2,-27.8,-2.2%
CCCc1cc(=O)oc2cc(OCc3ccc(OC)cc3)c(Cl)cc12,-17.9,-73.8*,x
CCCC(=O)Nc1ccc2c(c1)nc(CN1CCN(C(=O)OCC)CC1)n2CC,6.7,-18.7,x
Cn1c(N=Nc2ccc(N3CCOCC3)cc2)[n+](C)c2ccccc21,-5.6,9.1,12.6µM*
Cc1ccc(Cn2c(SCC(=O)Nc3cc(C)on3)nc3ccccc3c2=O)cc1,-2.4,-96.7*,-1.3%
Cc1nc(C)c(C(=O)N2CCCC(C(=O)c3ccc4ccccc4c3)C2)s1 (configuration not stated),-18.8,0.7,x
C/C=C/c1ccc(OCC(O)CN2CCCCC2CC)c(OC)c1 (configuration not stated),21.7,-24.2,-0.2%
COc1ccc(NC(=O)COC(=O)CCCC2=NS(=O)(=O)c3ccccc3N2)cc1,-42.7,1.3,x
COc1cc(C2c3[nH]c4ccccc4c3C[C@H]3C(=O)N(C4CC4)CC(=O)N23)ccc1OC(C)C (some centres not stated),-1.4,-7.8,x
COc1ccc(NC(=O)CSc2nc(=O)n(CCN3CCOCC3)c3c2CCCC3)c(OC)c1,11.7,-119.6*,x
O=C(Nc1cccc(O)c1)c1ccc([N+](=O)[O-])cc1Cl,-5.1,-10.3,0.2%
COc1ccc(C(=O)C2CCCN(Cc3cccn3-c3nccs3)C2)cc1OC (configuration not stated),-34.9,u,x
COc1ccc(NC(=O)CN2CCN(CC(=O)Nc3ccccc3F)CC2)c(OC)c1,5.1,-16.9,-0.2%
CN1C(=O)/C(=C/c2ccc3c(c2)OCO3)N=C1c1ccccc1,-2.4,-122.6*,-0.6%
Cc1ccccc1/C(N)=N/OC(=O)N1c2ccccc2Sc2ccccc21,3.4,8.5,1.5%
Cc1cc(C=O)c(C)n1-c1ccc(NC2CCCC2)c([N+](=O)[O-])c1,-5.0,17.9,-3.3%
CC1CCN(C(=O)CCCC(=O)O)CC1,1.5,-2.4,0.6%
COC(=O)COc1ccc2c(-c3ccc(OC)cc3)cc(=O)oc2c1,u,-79.3*,-3.0%
Cc1ccc(S(=O)(=O)N(C)C)cc1NC(=O)COC(=O)CCC1CCCCC1,0.4,-10.9,x
COc1ccc(C(=O)NC2CC2)cc1OC1CCN(C(C)CSC)CC1 (configuration not stated),-16.3,-73.6*,x
SMILES,hERG WT inh,KCNH2 3.1 block,KinaseGlo FLuc
S=C(NCc1ccccc1)N1CCN(c2ccccc2)CC1,-0.1,-73.6*,0.7%
COc1ccc(S(=O)(=O)N2CCN(Cc3ccc(Cl)cc3)CC2)cc1,5.6,-0.8,0.6%
CC(C)NC(=O)C12CC3CC(C1)CC(C(=O)NC(C)C)(C3)C2,16.3,-88.5*,-2.2%
COc1ccccc1C(=O)Nc1ccnn1C1CCN(C)CC1,6.7,2.0,x
c1ccc(-c2ccc(OCCCNC3CCCC3)cc2)cc1,-10.3,-92.1*,-4.4%
O=C(/C=C\Nc1ccc2c(c1)OCO2)c1ccc(Cl)s1,-10.2,-13.7,-7.7%
O=C(CCNc1cccc(Cl)c1)c1cccs1,-1.1,-70.1*,-5.1%
Cc1cccc(OCC(O)CN2C(C)(C)CC(O)CC2(C)C)c1 (configuration not stated),16.1,-3.9,1.6%
